Experimental data as given in PubChem BioAssay (Tox21).
Results filed as inconclusive are left out. A call without a number means that no potency is given here. Active and inactive are the calls of the source. Unless noted, the call rests on the fitted dose curve; in most records, active means well fitted curve in the direction sought with a large enough effect in the repeat runs; inconclusive means weak or mixed curves; inactive means no such curve, though single readings can be large; an effect the other way counts as inactive or inconclusive.

Assays:
[1] = target: Acetylcholinesterase (Homo sapiens) (UniProt P22303); test: Acetylcholinesterase (AChE) small molecule antagonists: fluorescence cell-based qHTS assay (AID 1347398; calls by dose curve; further: nearly all actives have a fitted effect of over 50% in size; further: potency means the concentration at half of the fitted maximal effect); details: SH-SY5Y cells; Potency: AChE activity; series mostly up to 115 µM
Method in brief: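 Using neuroblastoma SH-SY5Y cells as the enzyme source, test chemicals are preincubated 30 min at 37 C; AChE-driven acetylthiocholine cleavage is then quantified by thiocholine-dependent Thiolite Green fluorescence after 40 min at room temperature.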

[2] = target: Acetylcholinesterase (Homo sapiens) (UniProt P22303); test: Acetylcholinesterase (AChE) small molecule antagonists: enzyme-based qHTS assay with human liver microsomes (AID 1347399; calls by dose curve; further: nearly all actives have a fitted effect of over 60% in size; further: potency means the concentration at half of the fitted maximal effect); details: Potency: qHTS inhibition; series mostly up to 115 µM
Method in brief: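 Recombinant human AChE (50 mU/mL in the enzyme mix) and human liver microsomes (0.25 mg/mL final) were preincubated with compound and NADPH (0.25 mg/mL final) for 30 min at 37 C. Acetylthiocholine/DTNB was then added; thiocholine was read colorimetrically after 10 min at room temperature.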

[3] = target: Cytochrome P450 2D6 (Homo sapiens) (UniProt P10635); test: Cytochrome P450 Family 2 Subfamily D Member 6 (CYP2D6) small molecule antagonists: luciferase reporter qHTS assay (AID 1671196); details: P450-Glo CYP2D6 enzyme assay, luciferin luminescence, 1 h; series mostly up to 115 µM; further: nearly all actives have a fitted effect of over 50% in size
Method in brief: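 Room-temperature luminescent CYP2D6 activity assay: compound preincubated 10 min with enzyme–substrate mix, NADPH-initiated reaction 1 h, detection reagent 20 min before reading.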

[4] = target: Cytochrome P450 2C9 (Homo sapiens) (UniProt P11712); test: Cytochrome P450 Family 2 Subfamily C Member 9 (CYP2C9) small molecule antagonists: luciferase reporter qHTS assay (AID 1671198); details: P450-Glo CYP2C9 enzyme assay, luciferin luminescence; series mostly up to 115 µM; further: nearly all actives have a fitted effect of over 50% in size; further: potency means the concentration at half of the fitted maximal effect
Method in brief: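 CYP2C9 activity was measured with a P450-Glo proluciferin substrate. Enzyme–substrate mix was held with compound for 10 min at room temperature, then NADPH regeneration solution was added for 1 h at 37C. Luciferin product was read as luminescence.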

[5] = target: Cytochrome P450 1A2 (Homo sapiens) (UniProt P05177); test: Cytochrome P450 Family 1 Subfamily A Member 2 (CYP1A2) small molecule antagonists: luciferase reporter qHTS assay (AID 1671199); details: P450-Glo CYP1A2 enzyme, luciferin luminescence, 1 h; series mostly up to 115 µM; further: nearly all actives have a fitted effect of over 50% in size; further: potency means the concentration at half of the fitted maximal effect
Method in brief: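 Room-temperature CYP1A2 reaction with proluciferin substrate: compounds added from DMSO, 10 min preincubation, NADPH regeneration for 1 h. Luciferin detection reagent then added; luminescence recorded as RLU.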

[6] = target: Voltage-gated inwardly rectifying potassium channel KCNH2 (Homo sapiens) (UniProt Q12809); test: Human Ether-a-go-go-Related Gene (hERG) channel small molecule antagonists: fluorescence cell-based qHTS assay (AID 1671200); details: hERG-U2OS cells, FluxOR thallium flux fluorescence; series mostly up to 76.8 µM
Method in brief: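 Cell line hERG-U2OS; dye FluxOR II, 1 h RT dark; Tl+ stimulus; ex 480/em 540 nm, read each second for 2 min.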

[7] = target: Cytochrome P450 3A4 (Homo sapiens) (UniProt P08684); test: Cytochrome P450 Family 3 Subfamily A Member 4 (CYP3A4) small molecule antagonists: luciferase reporter qHTS assay (AID 1671201); details: P450-Glo CYP3A4 enzyme, luciferin luminescence, 1 h; series mostly up to 115 µM; further: nearly all actives have a fitted effect of over 50% in size; further: potency means the concentration at half of the fitted maximal effect
Method in brief: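 Room-temperature assay throughout: 10 min compound–enzyme/substrate preincubation, 1 h reaction after NADPH regeneration solution, 20 min detection. Luciferin formed from proluciferin substrate is quantified by luminescence.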

[8] = target: Cytochrome P450 2C19 (Homo sapiens) (UniProt P33261); test: Cytochrome P450 Family 2 Subfamily C Member 19 (CYP2C19) small molecule antagonists: luciferase reporter qHTS assay (AID 1671197); details: P450-Glo CYP2C19 enzyme, luciferin luminescence, 1 h; series mostly up to 115 µM; further: nearly all actives have a fitted effect of over 65% in size; further: potency means the concentration at half of the fitted maximal effect
Method in brief: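 Light output is proportional to CYP2C19 activity: proluciferin substrate is converted to luciferin, then detected by a luciferin detection reagent that also stops the 1 h, 37C NADPH-driven reaction. Ketoconazole serves as positive control.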

Cytochrome P450 2C9 (Homo sapiens), sequence (P11712 whole entry, looked up): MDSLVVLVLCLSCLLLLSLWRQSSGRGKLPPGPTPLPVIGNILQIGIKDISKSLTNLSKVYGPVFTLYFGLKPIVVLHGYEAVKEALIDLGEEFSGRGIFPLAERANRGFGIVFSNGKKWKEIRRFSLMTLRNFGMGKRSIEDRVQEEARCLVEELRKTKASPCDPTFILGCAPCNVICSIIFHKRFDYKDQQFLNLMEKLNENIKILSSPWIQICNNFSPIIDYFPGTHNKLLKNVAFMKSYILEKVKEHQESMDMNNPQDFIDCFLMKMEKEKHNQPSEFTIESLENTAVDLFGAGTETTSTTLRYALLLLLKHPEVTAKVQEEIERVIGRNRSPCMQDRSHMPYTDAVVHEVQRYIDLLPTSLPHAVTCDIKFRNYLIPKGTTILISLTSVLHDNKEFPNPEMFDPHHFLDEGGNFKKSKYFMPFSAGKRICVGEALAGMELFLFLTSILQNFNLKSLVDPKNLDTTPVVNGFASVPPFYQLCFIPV
Cytochrome P450 1A2 (Homo sapiens), sequence (P05177 whole entry, looked up): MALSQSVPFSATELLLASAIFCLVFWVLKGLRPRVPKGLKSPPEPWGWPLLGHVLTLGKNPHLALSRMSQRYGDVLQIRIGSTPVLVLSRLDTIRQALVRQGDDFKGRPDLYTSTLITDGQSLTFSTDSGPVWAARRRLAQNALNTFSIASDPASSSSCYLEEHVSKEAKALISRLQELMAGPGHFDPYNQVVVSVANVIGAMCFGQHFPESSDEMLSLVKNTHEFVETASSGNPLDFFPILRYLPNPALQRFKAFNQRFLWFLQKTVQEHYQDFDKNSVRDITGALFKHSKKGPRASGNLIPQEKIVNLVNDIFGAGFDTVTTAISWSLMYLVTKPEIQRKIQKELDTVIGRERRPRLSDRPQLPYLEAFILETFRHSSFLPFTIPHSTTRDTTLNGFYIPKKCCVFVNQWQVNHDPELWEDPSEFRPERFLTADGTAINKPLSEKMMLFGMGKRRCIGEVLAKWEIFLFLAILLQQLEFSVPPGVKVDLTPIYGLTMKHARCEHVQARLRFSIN
Cytochrome P450 2D6 (Homo sapiens), sequence (P10635 whole entry, looked up): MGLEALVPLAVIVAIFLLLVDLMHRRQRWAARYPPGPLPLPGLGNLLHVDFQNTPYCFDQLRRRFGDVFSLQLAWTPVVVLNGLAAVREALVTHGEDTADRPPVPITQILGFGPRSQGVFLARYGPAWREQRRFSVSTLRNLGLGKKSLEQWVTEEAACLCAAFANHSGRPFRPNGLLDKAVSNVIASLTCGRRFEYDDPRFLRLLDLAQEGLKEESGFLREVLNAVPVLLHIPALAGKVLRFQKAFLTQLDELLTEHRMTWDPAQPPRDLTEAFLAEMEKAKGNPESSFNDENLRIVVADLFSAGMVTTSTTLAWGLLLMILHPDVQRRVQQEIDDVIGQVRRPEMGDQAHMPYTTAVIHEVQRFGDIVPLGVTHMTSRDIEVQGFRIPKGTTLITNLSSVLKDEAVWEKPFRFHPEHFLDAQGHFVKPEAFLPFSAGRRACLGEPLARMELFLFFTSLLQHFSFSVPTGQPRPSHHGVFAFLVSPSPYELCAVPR
Cytochrome P450 2C19 (Homo sapiens), sequence (P33261 whole entry, looked up): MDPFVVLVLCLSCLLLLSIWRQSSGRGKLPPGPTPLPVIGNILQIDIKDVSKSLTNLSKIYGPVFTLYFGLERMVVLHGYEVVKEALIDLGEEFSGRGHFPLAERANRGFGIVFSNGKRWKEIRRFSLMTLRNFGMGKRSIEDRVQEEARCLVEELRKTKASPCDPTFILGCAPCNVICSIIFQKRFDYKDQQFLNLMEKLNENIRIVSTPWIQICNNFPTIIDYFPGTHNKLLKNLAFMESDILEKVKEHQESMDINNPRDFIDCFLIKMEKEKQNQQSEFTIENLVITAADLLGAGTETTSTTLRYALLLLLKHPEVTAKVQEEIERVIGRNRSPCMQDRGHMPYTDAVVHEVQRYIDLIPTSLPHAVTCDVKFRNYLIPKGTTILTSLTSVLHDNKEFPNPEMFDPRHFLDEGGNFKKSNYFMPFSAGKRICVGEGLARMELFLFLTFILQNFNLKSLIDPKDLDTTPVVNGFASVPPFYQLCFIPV
Cytochrome P450 3A4 (Homo sapiens), sequence (P08684 whole entry, looked up): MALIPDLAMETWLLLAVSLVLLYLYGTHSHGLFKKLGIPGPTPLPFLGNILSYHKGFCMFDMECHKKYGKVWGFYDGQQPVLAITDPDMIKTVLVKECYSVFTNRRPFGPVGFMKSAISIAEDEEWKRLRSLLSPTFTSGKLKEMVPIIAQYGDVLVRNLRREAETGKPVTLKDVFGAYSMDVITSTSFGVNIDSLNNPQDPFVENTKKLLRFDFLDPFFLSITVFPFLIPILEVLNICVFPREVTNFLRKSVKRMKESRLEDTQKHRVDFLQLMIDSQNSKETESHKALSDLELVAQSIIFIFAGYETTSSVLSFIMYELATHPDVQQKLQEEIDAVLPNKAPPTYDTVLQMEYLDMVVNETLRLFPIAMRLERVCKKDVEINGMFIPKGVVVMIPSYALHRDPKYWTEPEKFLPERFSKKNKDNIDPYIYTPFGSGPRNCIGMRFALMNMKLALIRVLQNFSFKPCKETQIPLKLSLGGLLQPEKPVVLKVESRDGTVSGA
Voltage-gated inwardly rectifying potassium channel KCNH2 (Homo sapiens), sequence (Q12809 whole entry, looked up): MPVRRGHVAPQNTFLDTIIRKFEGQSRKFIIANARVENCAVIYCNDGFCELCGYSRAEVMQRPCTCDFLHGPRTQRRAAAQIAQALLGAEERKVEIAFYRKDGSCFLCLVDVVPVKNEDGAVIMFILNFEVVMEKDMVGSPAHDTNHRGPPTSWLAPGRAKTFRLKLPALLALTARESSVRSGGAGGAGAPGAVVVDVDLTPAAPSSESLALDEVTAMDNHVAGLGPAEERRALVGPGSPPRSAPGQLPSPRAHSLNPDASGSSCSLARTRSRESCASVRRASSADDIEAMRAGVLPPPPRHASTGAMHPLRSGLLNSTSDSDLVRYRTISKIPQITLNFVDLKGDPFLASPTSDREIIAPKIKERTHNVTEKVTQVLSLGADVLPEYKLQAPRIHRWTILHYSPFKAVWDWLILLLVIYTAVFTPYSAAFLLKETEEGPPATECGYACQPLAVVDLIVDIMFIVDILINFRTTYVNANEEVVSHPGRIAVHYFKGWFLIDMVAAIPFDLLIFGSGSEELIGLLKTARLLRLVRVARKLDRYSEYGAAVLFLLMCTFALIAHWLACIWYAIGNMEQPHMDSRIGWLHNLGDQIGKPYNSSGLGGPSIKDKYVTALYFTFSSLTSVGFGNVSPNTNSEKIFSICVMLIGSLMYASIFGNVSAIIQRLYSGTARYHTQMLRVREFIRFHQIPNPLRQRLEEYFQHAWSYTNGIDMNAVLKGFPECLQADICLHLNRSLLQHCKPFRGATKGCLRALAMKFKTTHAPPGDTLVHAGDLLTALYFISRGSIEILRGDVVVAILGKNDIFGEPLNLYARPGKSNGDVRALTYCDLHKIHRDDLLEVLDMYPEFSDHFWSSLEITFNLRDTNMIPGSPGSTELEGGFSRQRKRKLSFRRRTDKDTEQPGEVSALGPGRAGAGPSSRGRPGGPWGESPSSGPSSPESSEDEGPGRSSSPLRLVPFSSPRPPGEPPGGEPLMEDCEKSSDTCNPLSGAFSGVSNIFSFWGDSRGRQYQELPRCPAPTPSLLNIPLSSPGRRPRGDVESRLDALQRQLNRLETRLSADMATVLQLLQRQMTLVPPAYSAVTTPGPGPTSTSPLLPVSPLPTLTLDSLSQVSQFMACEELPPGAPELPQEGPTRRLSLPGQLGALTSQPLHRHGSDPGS
Acetylcholinesterase (Homo sapiens), sequence (P22303 whole entry, looked up): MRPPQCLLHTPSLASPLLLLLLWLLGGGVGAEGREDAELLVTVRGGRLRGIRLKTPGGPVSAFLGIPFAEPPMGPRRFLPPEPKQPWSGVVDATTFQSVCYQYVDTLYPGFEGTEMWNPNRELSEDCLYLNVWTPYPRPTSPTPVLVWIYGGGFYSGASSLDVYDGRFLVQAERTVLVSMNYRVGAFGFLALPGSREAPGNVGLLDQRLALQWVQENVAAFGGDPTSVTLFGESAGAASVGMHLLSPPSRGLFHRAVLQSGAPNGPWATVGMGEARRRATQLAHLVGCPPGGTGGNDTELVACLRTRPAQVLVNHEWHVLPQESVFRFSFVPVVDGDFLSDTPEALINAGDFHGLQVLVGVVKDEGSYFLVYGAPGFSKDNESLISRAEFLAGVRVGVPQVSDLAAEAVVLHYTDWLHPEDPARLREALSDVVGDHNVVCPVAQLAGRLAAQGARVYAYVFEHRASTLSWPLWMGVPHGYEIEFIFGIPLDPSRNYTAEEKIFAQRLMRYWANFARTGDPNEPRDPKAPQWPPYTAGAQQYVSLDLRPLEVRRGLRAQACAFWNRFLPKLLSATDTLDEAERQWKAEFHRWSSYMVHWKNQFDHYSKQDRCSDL

Compound	Potency [1]	Potency [2]	Potency [3]	Potency [4]	Potency [5]	Potency [6]	Potency [7]	Potency [8]
COC(=O)c1ccccc1S(=O)(=O)NC(=O)N(C)c1nc(C)nc(OC)n1	inactive	inactive	inactive	inactive	inactive	inactive	inactive	–
CCOP(=S)(Oc1cnc(C(C)(C)C)nc1)OC(C)C (stereo not drawn)	39900 nM (active)	10000 nM (active)	–	1590 nM (active)	22400 nM (active)	–	1590 nM (active)	356 nM (active)
Cc1ncc(CNC(=O)N(CCCl)N=O)c(N)n1	inactive	inactive	inactive	–	–	inactive	inactive	–
ClCCOCOCCCl	inactive	inactive	inactive	–	inactive	inactive	inactive	–
CCN(CC)c1nc(C)cc(OP(=S)(OC)OC)n1	–	inactive	–	–	1780 nM (active)	–	2240 nM (active)	178 nM (active)
CN/C(=N\[N+](=O)[O-])NCC1CCOC1 (stereo not drawn)	–	–	–	–	–	inactive	–	–
CC(=O)Nc1cc([As](=O)(O)O)ccc1O	inactive	inactive	–	inactive	inactive	inactive	inactive	inactive
CCOP(=S)(OCC)Oc1nc(Cl)n(C(C)C)n1	–	–	–	5030 nM (active)	–	inactive	1590 nM (active)	252 nM (active)
CNC(=O)Oc1cccc(C(C)C)c1	–	–	–	–	–	inactive	–	–
c1cc2c(c(N3CCNCC3)c1)OCCO2	inactive	inactive	–	inactive	inactive	inactive	inactive	inactive
